Assay outcomes from PubChem BioAssay.
Sampled rows, rich in hits. Any-hit rate of the full collection: about 19%.
TDP1 cell CPT: growth inhibition of DT40 Tdp1-/-;hTDP1 cells with camptothecin (screen for TDP1 inhibitors); chicken DT40 Tdp1-/-;hTDP1 cells + 20 nM CPT, ATP luminescence, 48 h; Potency, µM (top dose mostly 46.2 µM), usual class: inhibitors; hit rate 12% among 420,000; AID 686979; also: nearly all actives have a fitted effect of over 55% in size
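Cell growth measured by CellTiter-Glo luminescence after a minimum 48 h, 37 C compound exposure with 20 nM CPT in Tdp1-knockout DT40 cells stably expressing hTDP1, seeded 400/well; qHTS titration format.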
TDP1 block: inhibitors of human tyrosyl-DNA phosphodiesterase TDP1. Q9NUW8. recombinant TDP1, AlphaScreen DNA substrate cleavage. Potency, µM (highest dose often 130 µM), usual class: inhibitors. hit rate 0.28% among 350,000; also: nearly all actives have a fitted effect of over 40% in size
Target sequence (Q9NUW8 whole entry, looked up): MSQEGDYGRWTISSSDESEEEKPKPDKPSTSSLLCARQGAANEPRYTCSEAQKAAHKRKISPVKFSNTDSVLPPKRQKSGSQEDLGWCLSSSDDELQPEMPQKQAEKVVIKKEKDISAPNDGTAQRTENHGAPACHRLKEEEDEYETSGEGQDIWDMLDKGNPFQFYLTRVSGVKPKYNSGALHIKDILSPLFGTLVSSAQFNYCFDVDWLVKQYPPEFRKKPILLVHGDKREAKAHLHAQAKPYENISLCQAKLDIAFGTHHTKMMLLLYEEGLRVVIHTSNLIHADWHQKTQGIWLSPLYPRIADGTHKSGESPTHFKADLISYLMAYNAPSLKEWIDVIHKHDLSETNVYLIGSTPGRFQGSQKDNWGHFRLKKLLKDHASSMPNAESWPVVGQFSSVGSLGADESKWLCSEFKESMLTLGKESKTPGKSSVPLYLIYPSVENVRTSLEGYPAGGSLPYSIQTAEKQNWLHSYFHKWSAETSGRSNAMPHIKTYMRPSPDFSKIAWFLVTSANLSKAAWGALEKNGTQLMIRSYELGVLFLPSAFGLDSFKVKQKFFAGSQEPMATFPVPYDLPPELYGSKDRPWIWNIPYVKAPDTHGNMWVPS
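Compounds were preincubated with Tdp1 (1 nM final) for 15 min at room temperature before substrate (15 nM final) started a 5 min reaction; beads (10 ug/ml final) were then added for 10 min before AlphaScreen detection.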
Giardia killer: Giardia lamblia killing. Giardia lamblia trophozoite viability. activity change, % at 7.66 µM, hits read low. hit rate 0.15% among 340,000; in the data active = activity change below about -80%; inconclusive = between about -30% and that limit;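 also: parasites exposed to compound for two days anaerobically before the ATP read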
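Media and compound were dispensed first, then trophozoites at 100 cells/well; plates sat 48 hrs at 37 deg C without oxygen before ATP luminescence reagent was added and read after 15-30 min at room temperature.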
DT40 TDP1 no CPT: qHTS for Inhibitors of human tyrosyl-DNA phosphodiesterase 1 (TDP1): qHTS in cells in absence of CPT | Potency, µM (top dose mostly 46.2 µM), most hits filed as inhibitors | DT40 Tdp1-/- hTDP1 cells, no CPT, ATP luminescence, 48 h | hit rate 15% among 420,000 | AID 686978, 2013; also: nearly all actives have a fitted effect of over 55% in size
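Camptothecin absent (DMSO only). Human TDP1-complemented DT40 knockout cells, 400 cells/well, 37 °C for minimum 48 hr; ATP measured via CellTiter-Glo, 30 min dark incubation, luminescence.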
IL-1B inflam inh: inhibitors of inflammasome signaling (IL-1 beta secretion) | THP-1 LPS/ATP IL-1B secretion, AlphaLISA, 16 h; active compounds read low | activity change, % at 57.5 µM | hit rate 4.7% among 360,000 | AID 743279; in the data active = activity change below about -50%; inconclusive = mostly about -30% to -49%
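Secreted IL-1B measured by AlphaLISA bead assay after 16 h compound exposure of THP-1 cells; compounds (final up to 57.5 uM) added 1 h before LPS (250 ng/mL) and ATP (1.25 mM) stimulation; lower signal means less secretion.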
ELG1 repair inh: ELG1-dependent DNA repair inhibition; HEK293T ELG1-luciferase reporter, luminescence, 16 h; DNA damage induced by 5-fluorouridine; Potency, µM (titrated, usually from 46.1 µM), most hits filed as inhibitors; hit rate 2.3% among 330,000; AID 504467; also: nearly all actives have a fitted effect of over 55% in size
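Quantitative HTS, concentration-response format. 2,000 cells/well co-treated with 5-fluorouridine and compound, 16 hr in 5% CO2 at 37 °C; ONE-Glo luminescence read after 30 min.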
Of the large screens only hits and unclear results are named; the others gave an inactive call. Unless noted, calls follow the shape of the dose curve; as a rule, active = well fitted curve in the direction sought with a large enough effect; inconclusive = small, poorly fitted or top-dose-only effect, or another doubt; inactive = no such curve, though single readings can be large; an effect the other way counts as inactive or inconclusive.

Cc1ccc([N+](=O)[O-])c(N)c1	none (no result: TDP1 cell CPT, Giardia killer, DT40 TDP1 no CPT, IL-1B inflam inh, ELG1 repair inh)
COC(=O)CSc1nc(C)c(C)c(C)c1C(N)=O	none
COc1ccc(CCN2CC(C(=O)NCc3cccc(F)c3)CCC2=O)cc1 (centres undefined)	none (no result: TDP1 block, Giardia killer, ELG1 repair inh)
Cc1ccc(-n2c(O)c(C=Nc3ccc4c(c3)OCO4)c3ccccc3c2=O)cc1C	TDP1 cell CPT 7.3µM, DT40 TDP1 no CPT inconclusive, ELG1 repair inh inconclusive
CN(C)CCNS(=O)(=O)c1ccc(N2CCN(c3ccc(F)cc3)CC2)c([N+](=O)[O-])c1	TDP1 cell CPT 13µM, DT40 TDP1 no CPT 13µM, IL-1B inflam inh -73.5
CC(C)(C)c1ccc(C(=O)Nc2ccc(C(=O)N3CCCC3)cc2)cc1	TDP1 cell CPT 21µM, DT40 TDP1 no CPT 23µM
COCCn1c(SCc2cccc([N+](=O)[O-])c2)nc2ccccc2c1=O	TDP1 cell CPT inconclusive, DT40 TDP1 no CPT inconclusive, IL-1B inflam inh inconclusive (no result: TDP1 block)
COc1ccc(CCNC(=O)c2ccc(S(=O)(=O)N(C)c3ccccc3)cc2)cc1OC	TDP1 cell CPT inconclusive, DT40 TDP1 no CPT 23.1µM
Cc1onc(-c2ccccc2)c1C(=O)Nc1sc2c(c1C#N)CCC2	TDP1 cell CPT 29µM, DT40 TDP1 no CPT inconclusive, ELG1 repair inh inconclusive
CCc1ccc2[nH]cc(S(=O)(=O)c3ccc(C(C)C)cc3)c(=O)c2c1	TDP1 cell CPT inconclusive, DT40 TDP1 no CPT inconclusive (no result: Giardia killer, IL-1B inflam inh, ELG1 repair inh)
CC(C)(C)C1CCc2nc(NC(=O)c3cccc(Cl)c3)sc2C1 (centres undefined)	TDP1 cell CPT inconclusive, DT40 TDP1 no CPT 23.1µM (no result: Giardia killer, IL-1B inflam inh, ELG1 repair inh)
CCC(C)NC(=O)CCc1c(C)nc2c(c(C)nn2-c2ccccc2)c1C (centres undefined)	TDP1 cell CPT 10.3µM, DT40 TDP1 no CPT 23.1µM (no result: TDP1 block)
O=C(NCC1CCCO1)c1cn(-c2ccccc2)nc1-c1ccc(F)cc1 (centres undefined)	none
CCc1nc(NCc2ccccn2)c2oc3ccccc3c2n1	TDP1 cell CPT 15µM, DT40 TDP1 no CPT 15µM, IL-1B inflam inh -68, ELG1 repair inh 18µM
COCc1c(C(=O)N2CCN(c3ccccc3C)CC2)oc2ccccc12	TDP1 cell CPT 21µM, DT40 TDP1 no CPT inconclusive, ELG1 repair inh inconclusive
CN(C(=O)CSc1ncnc2ccccc12)C1CCCCC1	IL-1B inflam inh -89, ELG1 repair inh inconclusive
Nc1ccccc1C(=O)NCCCN1CCN(c2cccc(Cl)c2)CC1	IL-1B inflam inh inconclusive (no result: TDP1 block, ELG1 repair inh)
COc1ccc(CCNS(=O)(=O)c2ccc(-c3ccc(=O)[nH]n3)o2)cc1OC	none
CC(C)N(Cc1ccccc1)C(=O)c1cc2ccc3cccnc3c2[nH]1	TDP1 cell CPT 16.4µM, DT40 TDP1 no CPT 18.4µM (no result: Giardia killer, IL-1B inflam inh, ELG1 repair inh)
O=C(CN1C(=O)C2(SCC(=O)N2c2ccccc2)c2ccccc21)NCc1ccccc1 (centres undefined)	none (no result: TDP1 cell CPT, Giardia killer, DT40 TDP1 no CPT, IL-1B inflam inh, ELG1 repair inh)
CCCCCc1c(-c2ccc(F)cc2)ncn1CCc1ccccc1OC	TDP1 cell CPT 9.2µM, DT40 TDP1 no CPT 18µM, IL-1B inflam inh -51 (no result: TDP1 block, Giardia killer, ELG1 repair inh)
CC(=O)NCCCc1ccc(C(=O)COC(=O)CNC(=O)c2ccc3ccccc3c2)cc1	none (no result: IL-1B inflam inh, ELG1 repair inh)
CCS(=O)(=O)c1nc2ccccc2n1CC(=O)Nc1ccccc1C(=O)OC	none (no result: Giardia killer, IL-1B inflam inh, ELG1 repair inh)
COC(=O)C1(Cc2ccccc2)C=C2C(=C(c3ccccc3)C(=O)C2C)CN1 (centres undefined)	none (no result: TDP1 cell CPT, Giardia killer, DT40 TDP1 no CPT, IL-1B inflam inh, ELG1 repair inh)
O=C(CNc1cccc([N+](=O)[O-])c1)NC(=O)NC1CCCCC1	TDP1 cell CPT 15µM, DT40 TDP1 no CPT inconclusive, IL-1B inflam inh -52
Cc1ccc(CSC2=Nc3sccc3C3=NC(=O)CN23)cc1	TDP1 cell CPT inconclusive
CC(C)C[C@@H](CN1CCC[C@H]1CN1C(=O)C(=O)NC[C@@H]1Cc1ccccc1)N1C[C@H](Cc2ccccc2)N(CC2CCCCCC2)C(=O)C1=O	TDP1 cell CPT 18µM, DT40 TDP1 no CPT inconclusive, IL-1B inflam inh -80 (no result: TDP1 block, Giardia killer, ELG1 repair inh)
Cc1ccc(N(CC(O)Cn2c3ccccc3c3ccccc32)S(C)(=O)=O)cc1 (centres undefined)	DT40 TDP1 no CPT inconclusive, IL-1B inflam inh -66, ELG1 repair inh inconclusive
CCN1/C(=C2/SC(=S)N(C)C2=O)C=Cc2cc(C)ccc21	none (no result: TDP1 block, ELG1 repair inh)
COc1ccc(N/C=C(/C(C)=O)c2ccccc2)cc1	IL-1B inflam inh -84
CN(C)S(=O)(=O)N(CC(=O)NCCSCc1c(F)cccc1Cl)c1ccccc1	none (no result: TDP1 cell CPT, Giardia killer, DT40 TDP1 no CPT, IL-1B inflam inh, ELG1 repair inh)
Nc1nc(=O)n(C2OC(CO)C(O)C2O)cc1F (centres undefined)	TDP1 cell CPT 0.033µM, DT40 TDP1 no CPT 0.0058µM (no result: TDP1 block, Giardia killer, ELG1 repair inh)
